High-throughput results (PubChem BioAssay)
Compounds with a hit are over-represented: about 1.4% of the library has one in this group of screens.
C2C12 statin: protects C2C12 myotubes from simvastatin toxicity; hit rate 0.78% among 330,000; rescue of ATP level, % at 7.49 µM; ATP luminescence, 48 h; scaled: DMSO 0, geranylgeraniol control 100; AID 602340;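 active = mean ATP rescue above about 67%, or every replicate alone reaching that limit, limit read from the data, passing the limit was not always enough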;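 also: myotubes were challenged with 10 µM simvastatin during compound exposure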
PglD DTNB: inhibitors of Campylobacter jejuni PglD acetyltransferase; purified PglD enzyme, DTNB colorimetric CoA detection; inhibition, % at 12.5 µM; hit rate 0.098% among 360,000; AID 602405; in the data active = inhibition above about 16%, passing the limit was not always enough
F508del corr: CFTR F508del correction in bronchial cells; CFBE cells, YFP halide quenching; stimulated with forskolin plus potentiator P3; % fluorescence drop versus neutral controls; activity (quench increase), % at 7.58 µM; hit rate 0.36% among 350,000;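 active = mean added fluorescence quench of at least 8% versus neutral control, with both replicates also reaching 8%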;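 also: cells transiently co-express mutant CFTR-F508del with the halide-sensitive YFP; corrector assay measuring rescue of mutant channel to the surface after 24 h compound exposure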
ARNT-TACC3 inh: disruptors of human ARNT/TACC3 interaction. AlphaScreen His-ARNT PAS-B/GST-TACC3 binding, luminescence; TACC3 fragment carries E629A point mutation. Q9Y6A5. hit rate 0.66% among 390,000. inhibition, % at 9.99 µM;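 active = mean inhibition of replicates at least 50% and at least half of replicates each reaching 50%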;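 also: 0% = complete ARNT plus TACC3 wells and 100% = ARNT alone without TACC3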
ARNT Alpha ctr: interferes with AlphaScreen signal, flagging false ARNT-TACC3 hits | shares compounds with ARNT-TACC3 inh | His-ARNT PASB-GST AlphaScreen artifact counter-screen, luminescence | AC50, µM (highest dose often 68 µM), inactives show at the highest dose activity change, negative = signal decrease | hit rate 50% among 1,200 | AID 651705;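 active = every separate test run was called active for a drop in luminescence, with AC50 within twice the top valid dose, actives reach about 71 µM in these data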
Active calls of the source: *; x = no result given; + = active, no number; [ ] = dose if it differs, or a comment.

SMILES	C2C12 statin	PglD DTNB	F508del corr	ARNT-TACC3 inh	ARNT Alpha ctr
C/C(=N\NC(=O)c1c[nH]c2ccccc12)c1ccc(C)o1	-16	2	x	62*	57µM*
O=Nc1ccc(O)c2ncccc12	21	x	16*	57*	69µM*
CCCC(=O)NC(c1ccco1)c1cc([N+](=O)[O-])c2cccnc2c1O (configuration not stated)	x	x	-2	59*	30µM*
COc1ccc(S(=O)(=O)N[C@H]2C=C[C@@H](CC(=O)N3CCN(c4ccccc4)CC3)O[C@H]2CO)cc1	-1	0	4	-3	x
CCCC(=O)Nc1ccc2c(c1)OC[C@@H](C)N(Cc1ccc(F)cc1)C[C@@H](C)[C@H](OC)CN(C)C2=O	x	x	-3	x	x
C=CCNc1nc(-c2ccccn2)nnc1-c1ccccc1	x	3	x	104*	1.3µM*
COc1ccccc1NC(=O)N[C@H]1CC[C@@H](CCn2cc(-c3cccnc3)nn2)O[C@@H]1CO	-2	-1	-4	1	x
C[C@@H]1CN([C@H](C)CO)C(=O)Cc2cc(NC(=O)Cc3ccccc3)ccc2O[C@H]1CN(C)Cc1ccc(Cl)c(Cl)c1	45	-4	1	22	x
Cc1ccccc1CNC(=O)c1cc(-c2ccccc2)on1	x	x	x	x	2%[38 µM]
Cc1noc(C)c1NC(=O)N(C)C[C@@H]1OCCCC[C@@H](C)Oc2ccc(NS(=O)(=O)c3c(C)noc3C)cc2C(=O)N([C@H](C)CO)C[C@H]1C	12	0	2	-1	x
O=c1cc(CSc2ccc(Cl)cc2)nc(-c2ccccn2)[nH]1	24	2	7	61*	53µM*
c1ccc(NCCc2ccccn2)cc1	7	1	1	6	x
Cc1nc2ccccc2c(=O)n1/N=C/c1ccc(O)c(O)c1O	-1	-7	5	52*	-12%
C[C@H]1CN([C@@H](C)CO)C(=O)c2cc(NS(=O)(=O)c3cccs3)ccc2O[C@H]1CN(C)C(=O)Nc1cccc2ccccc12	-1	-1	-2	2	x
O=C(O)CSc1nc(C(F)(F)F)cc(=O)n1-c1ccccc1	5	4	x	-6	x
C[C@H](CO)N1C[C@H](C)[C@@H](CN(C)C(=O)Nc2cccc3ccccc23)Oc2ccc(NS(=O)(=O)c3cccs3)cc2CC1=O	7	-2	-4	-25	x
C[C@H]1CN([C@@H](C)CO)C(=O)c2cc(NC(=O)NC3CCCCC3)ccc2O[C@H]1CN(C)Cc1ccc2c(c1)OCO2	-42	2	0	x	x
CNC(=O)C[C@@H]1CC[C@@H]2[C@H](COc3ccc(NC(=O)c4ccc(F)c(F)c4)cc3C(=O)N2C)O1	2	2	-2	2	x
C/C=C/c1ccc([C@H]2[C@@H](CO)N(Cc3ccccn3)[C@H]2CNC(=O)CC)cc1	2	0	6	41*	-23%[42 µM]
CS(=O)(=O)N1CCCCN2[C@H](C1)[C@@H](c1ccc(-c3cccc(C#N)c3)cc1)[C@@H]2CO	-2	-1	-3	-4	x
C[C@@H]1CCCCO[C@@H](CN(C)C(=O)c2ccccc2)[C@H](C)CN([C@@H](C)CO)C(=O)c2cc(NS(=O)(=O)c3ccccc3)ccc2O1	x	-1	-2	-2	x
CN1C(=O)c2cc(NC(=O)c3ccc(F)c(F)c3)ccc2OC[C@@H]2O[C@@H](CC(=O)N[C@@H]3CCN(Cc4ccccc4)C3)CC[C@H]21	2	2	x	-5	x
CCC(=O)c1ccc(OCC(=O)NC2CCCC2)cc1	-4	12	-4	-4	x
O=C(CSc1ccc(-c2ccccn2)nn1)N1CCCc2ccccc21	15	-4	-4	59*	30µM*
COCCN(CCOC)S(=O)(=O)c1ccc(C(=O)Nc2nnc(COC)o2)cc1	2	x	0	32	x
SMILES	C2C12 statin	PglD DTNB	F508del corr	ARNT-TACC3 inh	ARNT Alpha ctr
O=[N+]([O-])c1cc(Cl)cc(/C=N\Nc2ccccn2)c1O	x	5	x	56*	25µM*
CCn1c(CCCCc2n[nH]c(=S)n2CC)n[nH]c1=S	x	x	1	28	x
CCCCN(CC)c1nc(N)c2c(N)nc(OCC)cc2c1C#N	1	x	x	10*	-11%
COc1ccccc1-c1noc(-c2ccccc2C(=O)NCc2ccco2)n1	-10	1	3	2	x
CCOC(=O)c1nc(C)sc1-c1ccnn1S(=O)(=O)c1ccc(Cl)cc1Cl	x	x	0	-2	x
O=C(CSc1ccc(-c2ccccn2)nn1)Nc1cccc(F)c1	2	2	1	74*	12µM*
c1ccc(-c2ccc(CNc3nc(-c4ccccn4)nnc3-c3ccccc3)cc2)cc1	x	x	x	x	3.4µM*
O=C(COC(=O)c1ccc(Cl)nc1)Nc1nnc(-c2ccccc2)o1	7	4	-4	79*	-14%
O=C(N[C@@H]1CC[C@@H](CCn2cc(-c3ccccn3)nn2)O[C@@H]1CO)c1cccnc1	-2	-2	-1	81*	44µM*
CCOc1cc(/C=N/NC(=O)CSc2cccc3cccnc23)ccc1O	x	x	3	63*	-31%
C[C@H](CO)N1C[C@H](C)[C@H](CN(C)C(=O)c2ccccc2)OCCCC[C@H](C)Oc2ccc(NC(=O)Nc3cccc4ccccc34)cc2C1=O	x	1	-3	-10	x
C[C@H]1CN([C@@H](C)CO)C(=O)c2cccc(N(C)C)c2O[C@@H]1CN(C)Cc1ccc(-c2ccccc2)cc1	54	6	3	5	x
O=C(O)c1cc2c(cn1)[nH]c1ccccc12	-2	9	3	75*	9.7µM*
O=C(NC[C@H]1[C@@H](c2ccccc2)[C@@H](CO)N1Cc1ccccn1)C1CCC1	-4	1	-1	56*	70µM*
Oc1ccc(Cn2ccnc2)c2cccnc12	x	x	0	58*	6.2µM*
N/C(=N\NS(=O)(=O)c1ccccc1Cl)c1ccccn1	x	x	0	55*	-9%
Cc1ccsc1C(=O)OCC(=O)Nc1nnc(-c2ccccc2)o1	2	5	-1	57*	64µM*
O=C(NCCc1ccccc1)c1ccc(=O)[nH]c1	x	x	x	+	-5%
COc1ccc(-c2oc3cc(O)c(OC)c(O)c3c(=O)c2OC)cc1O	x	x	3	56*	-37%
CCCNC(=O)[C@@H]1[C@@H](CO)[C@@H]2Cn3c(ccc(C4=CCCC4)c3=O)[C@@H]2N1C(=O)CC1CC1	-3	4	x	9	x
CCS(=O)(=O)N1Cc2cc(C(=O)O)nc(-c3cccc(-c4ccc(C#N)cc4)c3)c2[C@H]1CCO	x	x	-2	x	x
O=C(Nc1ccccc1)N1CCCCN2[C@H](C1)[C@@H](c1ccc(Br)cc1)[C@@H]2CO	8	-2	1	-4	x
Cc1ccsc1C(=O)Nc1nnc(-c2ccco2)o1	-2	1	x	54*	48µM*
O=C1C=C(O)c2cccc(O)c2C1=O	28	3	-3	52*	-8%
CCOc1cc(CNCc2ccccn2)cc(Cl)c1OCC	-17	8	-1	53*	-21%
Oc1c(Cl)cc(CN2CCOCC2)c2cccnc12	2	3	27*	71*	7.3µM*
COCCN=c1scc(-c2ccco2)n1/N=C/c1ccc(O)c(O)c1O	23	6	-2	55*	34µM*
CCCNC(=O)N1[C@@H](CO)[C@@H](c2ccccc2)C12CN(C(=O)CC1CC1)C2	x	x	2	x	x
Nc1nnc2c(n1)CCCC2	x	-5	x	55*	-10%
